Assay results reported in PubChem BioAssay AID1159580 (chemical genetic matrix, 2015).
In all, about 5,500 compounds went through this assay and about 2,000 (36%) were called active. Inconclusive results (about 18%) are left out. Cut-off read from the data, not from the text of the source: active = normalized growth mostly below about 0.91 (no sharp cut-off); inconclusive = no clear call, values can overlap the other calls; inactive = mostly above about 0.92. Some of the results follow.

Assay: chemical genetic growth profiling, strain panel (AID 1159580);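 note: tested at 20 µM; growth read once vehicle control cultures reached saturation at 30 °C; 1 = growth at the plate median or of vehicle wells; lower values mean less growth of the strain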
Settings: growth OD
[1] = S. cerevisiae deletion strains, locus YHR030C, strain SLT2, hits give low values
[2] = S. cerevisiae deletion strains, locus YHR079C, strain IRE1, hits give low values
[3] = S. cerevisiae deletion strains, locus YJL095W, strain BCK1, hits give low values
[4] = S. cerevisiae deletion strains, locus YJR066W, strain TOR1, hits give low values
[5] = S. cerevisiae deletion strains, locus YLR113W, strain HOG1, hits give low values
[6] = S. cerevisiae deletion strains, locus YNL183C, strain NPR1, hits give low values
[7] = S. cerevisiae deletion strains, locus YOR231W, strain MKK1, hits give low values
[8] = S. cerevisiae deletion strains, locus YPL256C, strain CLN2, hits give low values
[9] = S. cerevisiae deletion strains, locus YDL101C, strain DUN1, hits give low values
[10] = S. cerevisiae deletion strains, locus YAR019C, strain CDC15, hits give low values
[11] = S. cerevisiae deletion strains, locus YBL105C, strain PKC1, hits give low values
[12] = S. cerevisiae deletion strains, locus YBR135W, strain CKS1, hits give low values
[13] = S. cerevisiae deletion strains, locus YBR136W, strain MEC1, hits give low values
[14] = S. cerevisiae deletion strains, locus YBR160W, strain CDC28, hits give low values
[15] = S. cerevisiae deletion strains, locus YDL017W, strain CDC7, hits give low values
[16] = S. cerevisiae deletion strains, locus YDL028C, strain MPS1, hits give low values
[17] = S. cerevisiae deletion strains, locus YDL108W, strain KIN28, hits give low values
[18] = S. cerevisiae deletion strains, locus YDL132W, strain cdc53, hits give low values
[19] = S. cerevisiae deletion strains, locus YDL214C, strain PRR2, hits give low values
[20] = S. cerevisiae deletion strains, locus YDR052C, strain DBF4, hits give low values
[21] = S. cerevisiae deletion strains, locus YDR054C, strain cdc34, hits give low values
[22] = S. cerevisiae deletion strains, locus YDR226W, strain ADK1, hits give low values
[23] = S. cerevisiae deletion strains, locus YDR477W, strain SNF1, hits give low values
[24] = S. cerevisiae deletion strains, locus YER123W, strain YCK3, hits give low values
[25] = S. cerevisiae deletion strains, locus YER133W, strain GLC7, hits give low values
[26] = S. cerevisiae deletion strains, locus YFL009W, strain cdc4, hits give low values
[27] = S. cerevisiae deletion strains, locus YFL029C, strain CAK1, hits give low values
[28] = S. cerevisiae deletion strains, locus YFR003C, strain YPI1, hits give low values
[29] = S. cerevisiae deletion strains, locus YFR019W, strain FAB1, hits give low values
[30] = S. cerevisiae deletion strains, locus YFR028C, strain CDC14, hits give low values
[31] = S. cerevisiae deletion strains, locus YGR040W, strain KSS1, hits give low values
[32] = S. cerevisiae deletion strains, locus YGR052W, strain FMP48, hits give low values
[33] = S. cerevisiae deletion strains, locus YGR092W, strain DBF2, hits give low values
[34] = S. cerevisiae deletion strains, locus YHR082C, strain KSP1, hits give low values
[35] = S. cerevisiae deletion strains, locus YHR205W, strain SCH9, hits give low values
[36] = S. cerevisiae deletion strains, locus YIL147C, strain SLN1, hits give low values
[37] = S. cerevisiae deletion strains, locus YJL128C, strain PBS2, hits give low values
[38] = S. cerevisiae deletion strains, locus YJL157C, strain FAR1, hits give low values
[39] = S. cerevisiae deletion strains, locus YJR016C, strain ILV3, hits give low values
[40] = S. cerevisiae deletion strains, locus YJR066W, strain TOR1 (second series), hits give low values
[41] = S. cerevisiae deletion strains, locus YKL048C, strain ELM1, hits give low values
[42] = S. cerevisiae deletion strains, locus YKL067W, strain YNK1, hits give low values
[43] = S. cerevisiae deletion strains, locus YKL101W, strain HSL1, hits give low values
[44] = S. cerevisiae deletion strains, locus YKL193C, strain SDS22, hits give low values
[45] = S. cerevisiae deletion strains, locus YKL203C, strain TOR2, hits give low values
[46] = S. cerevisiae deletion strains, locus YLR133W, strain CKI1, hits give low values
[47] = S. cerevisiae deletion strains, locus YLR403W, strain SFP1, hits give low values
[48] = S. cerevisiae deletion strains, locus YML070W, strain DAK1, hits give low values
[49] = S. cerevisiae deletion strains, locus YMR001C, strain CDC5, hits give low values
[50] = S. cerevisiae deletion strains, locus YMR205C, strain PFK2 (second series), hits give low values
[51] = S. cerevisiae deletion strains, locus YMR277W, strain FCP1, hits give low values
[52] = S. cerevisiae deletion strains, locus YNL006W, strain LST8, hits give low values
[53] = S. cerevisiae deletion strains, locus YNL020C, strain ARK1, hits give low values
[54] = S. cerevisiae deletion strains, locus YNL161W, strain CBK1, hits give low values
[55] = S. cerevisiae deletion strains, locus YNL207W, strain RIO2, hits give low values
[56] = S. cerevisiae deletion strains, locus YNL222W, strain SSU72, hits give low values
[57] = S. cerevisiae deletion strains, locus YNL307C, strain MCK1 (second series), hits give low values
[58] = S. cerevisiae deletion strains, locus YOL078W, strain AVO1, hits give low values
[59] = S. cerevisiae deletion strains, locus YOL136C, strain PFK27, hits give low values
[60] = S. cerevisiae deletion strains, locus YOR061W, strain CKA2, hits give low values
[61] = S. cerevisiae deletion strains, locus YOR119C, strain RIO1, hits give low values
[62] = S. cerevisiae deletion strains, locus YOR329C, strain SCD5, hits give low values
[63] = S. cerevisiae deletion strains, locus YPL031C, strain PHO85, hits give low values
[64] = S. cerevisiae deletion strains, locus YPL153C, strain RAD53, hits give low values
[65] = S. cerevisiae deletion strains, locus YPL204W, strain HRR25, hits give low values
[66] = S. cerevisiae deletion strains, locus YPL209C, strain IPL1, hits give low values
[67] = S. cerevisiae deletion strains, locus YPR025C, strain CCL1, hits give low values
[68] = S. cerevisiae deletion strains, locus YPR106W, strain ISR1, hits give low values
[69] = S. cerevisiae deletion strains, locus YPR111W, strain DBF20, hits give low values
[70] = S. cerevisiae deletion strains, strain NNK1, hits give low values
[71] = S. cerevisiae deletion strains, strain TSCII, hits give low values

Measured: normalized growth

CC(N)C12CC3CC(CC(C3)C1)C2 (centres undefined)
inactive: [1] 0.992 | [2] 0.977 | [3] 0.989 | [4] 0.935 | [5] 1.02 | [6] 0.944 | [7] 1.01 | [8] 0.979

COCCCNC(=S)N/N=C\c1cccc(OC)c1O
inactive: S. cerevisiae deletion strains, locus YAL013W, strain DEP1, hits give low values 0.984 | S. cerevisiae deletion strains, locus YBR229C, strain ROT2, hits give low values 1.02 | S. cerevisiae deletion strains, locus YCL061C, strain MRC1, hits give low values 0.979 | [9] 0.998 | S. cerevisiae deletion strains, locus YDL134C, strain PPH21, hits give low values 1.01 | S. cerevisiae deletion strains, locus YDR150W, strain NUM1, hits give low values 0.928 | S. cerevisiae deletion strains, locus YEL061C, strain CIN8, hits give low values 0.999 | S. cerevisiae deletion strains, locus YGR078C, strain PAC10, hits give low values 0.991 | [1] 1.01 | S. cerevisiae deletion strains, locus YHR087W, strain rtc3, hits give low values 1.01 | S. cerevisiae deletion strains, locus YJR043C, strain POL32, hits give low values 1.01 | S. cerevisiae deletion strains, locus YJR075W, strain HOC1, hits give low values 0.979 | S. cerevisiae deletion strains, locus YLR039C, strain RIC1, hits give low values 1.11 | S. cerevisiae deletion strains, locus YLR058C, strain SHM2 (second series), hits give low values 0.997 | S. cerevisiae deletion strains, locus YLR085C, strain ARP6, hits give low values 0.978 | S. cerevisiae deletion strains, locus YLR262C, strain YPT6, hits give low values 1.08 | S. cerevisiae deletion strains, locus YML094W, strain GIM5, hits give low values 0.994 | S. cerevisiae deletion strains, locus YMR219W, strain ESC1, hits give low values 0.991 | S. cerevisiae deletion strains, locus YMR263W, strain SAP30, hits give low values 0.991 | S. cerevisiae deletion strains, locus YMR307W, strain GAS1, hits give low values 0.951 | S. cerevisiae deletion strains, locus YNL153C, strain GIM3, hits give low values 0.987 | S. cerevisiae deletion strains, locus YNL298W, strain CLA4 (second series), hits give low values 1.04 | S. cerevisiae deletion strains, locus YNL322C, strain KRE1, hits give low values 0.989 | S. cerevisiae deletion strains, locus YNR030W, strain Alg12, hits give low values 0.982 | S. cerevisiae deletion strains, locus YOL006C, strain TOP1, hits give low values 0.988 | S. cerevisiae deletion strains, locus YPL055C, strain LGE1, hits give low values 0.856 | S. cerevisiae deletion strains, locus YPL241C, strain CIN2, hits give low values 0.964 | S. cerevisiae deletion strains, locus YPR135W, strain CTF4, hits give low values 0.94 | S. cerevisiae strains, strain wild type, hits give low values 1.02

COCCCNC(=S)N/N=C\c1cc(Br)ccc1O
inactive: [10] 0.967 | [11] 0.971 | [12] 0.962 | [13] 0.967 | [14] 0.961 | [15] 0.966 | [16] 0.963 | [9] 0.975 | [17] 0.97 | [18] 0.963 | [19] 0.977 | [20] 0.973 | [21] 0.956 | [22] 0.96 | [23] 0.954 | [24] 0.989 | [25] 0.95 | [26] 0.96 | [27] 0.963 | [28] 0.966 | [29] 0.983 | [30] 0.972 | [31] 0.957 | [32] 1 | [33] 0.915 | [1] 0.898 | [2] 0.967 | [34] 1.03 | [35] 0.943 | [36] 0.957 | [3] 0.992 | [37] 0.936 | [38] 0.965 | [39] 0.966 | [40] 0.983 | [4] 1.02 | [41] 0.98 | [42] 0.984 | [43] 0.975 | [44] 0.954 | [45] 1.02 | [5] 0.985 | [46] 0.967 | [47] 0.91 | [48] 0.982 | [49] 0.965 | [50] 0.973 | [51] 0.961 | [52] 0.965 | [53] 0.975 | [54] 0.962 | [6] 1.09 | [55] 0.967 | [56] 0.966 | [57] 0.97 | [58] 0.964 | [59] 0.982 | [60] 0.974 | [61] 1.03 | [7] 0.997 | [62] 0.966 | [63] 0.938 | [64] 0.951 | [65] 0.937 | [66] 0.965 | [8] 0.903 | [67] 0.962 | [68] 0.971 | [69] 0.967 | [70] 0.982 | [71] 0.964

CCOC(=O)N/N=C\c1cc(Cl)cc(Cl)c1O
inactive: [10] 0.948 | [11] 0.95 | [12] 0.928 | [13] 0.951 | [14] 0.938 | [15] 0.941 | [16] 0.942 | [9] 0.95 | [17] 0.935 | [18] 0.914 | [19] 0.824 | [20] 0.946 | [21] 0.928 | [22] 0.926 | [23] 0.741 | [24] 0.765 | [25] 0.828 | [26] 0.94 | [27] 0.931 | [28] 0.942 | [29] 0.87 | [30] 0.938 | [31] 0.737 | [32] 0.665 | [2] 0.626 | [34] 0.655 | [35] 0.586 | [36] 0.943 | [3] 0.535 | [37] 0.877 | [38] 0.785 | [39] 0.935 | [40] 0.743 | [42] 0.814 | [43] 0.74 | [44] 0.932 | [45] 0.756 | [48] 0.789 | [49] 0.948 | [51] 0.936 | [52] 0.956 | [54] 0.947 | [55] 0.931 | [56] 0.934 | [58] 0.94 | [59] 0.784 | [61] 0.729 | [7] 0.69 | [62] 0.943 | [63] 0.747 | [65] 0.706 | [66] 0.944 | [67] 0.934 | [68] 0.918 | [69] 0.92 | [70] 0.92 | [71] 0.952
active: [33] 0.251 | [1] 0.512 | [4] 0.473 | [41] 0.72 | [5] 0.67 | [46] 0.727 | [47] 0.425 | [50] 0.714 | [53] 0.679 | [6] 0.556 | [57] 0.621 | [60] 0.471 | [64] 0.67 | [8] 0.641
